Source: PubChem BioAssay
Calls of active or inactive are those of the source.

Tested on: not listed separately
Assay: CREB reporter modulators under forskolin, primary screen, cell-based, PC12, CRE-LacZ reporter, forskolin-stimulated (AID 1146);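 also: PC12 cells with 6xCRE LacZ reporter stimulated by forskolin 10 µM; beta-galactosidase reporter signal reflecting CREB driven transcription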
Conditions: luminescence, 4.5 h, higher = more signal, called active from +8 up or from −8 down

Compound | z-score
CCCCCC1=C2CNC(CC(C)C)(C(=O)OC)C=C2C(C)C1=O (centres undefined) | 0.728 (inactive)
O=C1C=C(c2ccccc2)C(=O)C2=C1CC([C@H]1Oc3ccccc3S(=O)(=O)N3CCC[C@@H]13)=CC2 | 20.1 (active)
COCCOC(=O)N1C(=O)[C@@]2(c3cc(C#CCC(C(=O)OC)C(=O)OC)ccc31)[C@H](C(=O)Nc1nc3ccccc3s1)[C@H]1C(=O)O[C@H](c3ccccc3)[C@H](c3ccccc3)N1[C@@H]2c1ccc(O)cc1 | 0.316 (inactive)
C=CCC(OC(C)=O)[C@@H]1[C@@H](N(Cc2ccc(-c3cccc(C(F)(F)F)c3)o2)C(=O)c2ccc(-c3ccccc3)cc2)c2cc(OCCCO)ccc2N1C(=O)c1ccc2ccccc2c1 (some centres undefined) | 0.308 (inactive)
Cc1ccc(S[C@]2(C(=O)NCCCN(C)C)CC(=O)N(Cc3ccccc3C(F)(F)F)[C@@H]2c2ccc(CO)cc2I)cc1 | 1.66 (inactive)
CN(C)CCCC[C@@H]1NC(=O)[C@H]2C[C@@H](C(=O)O)[C@@H](c3ccc(O)cc3)N2C1=O | -0.457 (inactive)
COCCOC(=O)N1C(=O)[C@@]2(c3cc(C#CCCO)ccc31)[C@H](c1ccc(OCCO)cc1)N1[C@H](c3ccccc3)[C@H](c3ccccc3)OC(=O)[C@H]1[C@@H]2C(=O)N1CCCCCCC1 | 2.51 (inactive)
CCN(CC)c1ccc(N2CC=CC34O[C@@H]5C=CCCOC(=O)C5[C@H]3C(=O)N(C(C)CO)[C@@H]4C2=O)cc1 (some centres undefined) | -0.0386 (inactive)
CC(C)=CCCC(C)=CC(O)C1C=CC2C(=O)NC(=O)C2N1Nc1ccc(Cl)cc1Cl (centres undefined) | 0.501 (inactive)
COC(=O)[C@@]1(Cc2ccc(F)cc2)[C@H]2c3cc(C(=O)N(C)C)n(CCc4ccc(O)c(O)c4)c3C[C@H]2CN1C(=O)c1ccccc1 | 1.4 (inactive)
N#Cc1ccc(-c2cccc(=O)o2)cc1 | 0.648 (inactive)
COC(=O)[C@@]1(Cc2ccccc2)[C@H]2c3cc(C(=O)N(C)C)n(CCO)c3C[C@H]2CN1C(=O)c1ccccc1 | -0.609 (inactive)
C=CCOC(=O)[C@H]1[C@@H]2C(=O)O[C@@H](c3ccccc3)[C@@H](c3ccccc3)N2[C@@H](c2ccc(OCCOC(=O)[C@@H]3C[C@@H]4C(=O)N[C@@H](CCCC[N+](C)(C)C)C(=O)N4[C@@H]3c3ccc(O)cc3)cc2)[C@]12C(=O)Nc1ccc(I)cc12 | 1.07 (inactive)

Biological target: Streptavidin (Streptomyces avidinii) (UniProt P22629)
Sequence (P22629 whole entry, looked up): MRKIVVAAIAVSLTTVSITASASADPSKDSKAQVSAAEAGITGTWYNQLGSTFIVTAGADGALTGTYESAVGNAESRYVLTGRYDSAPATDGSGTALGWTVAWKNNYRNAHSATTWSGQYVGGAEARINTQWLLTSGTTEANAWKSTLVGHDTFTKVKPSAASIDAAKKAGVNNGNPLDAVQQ
Assay: streptavidin binders on small-molecule microarray, primary screen, artefact control for SMM compound annotation, biophysical, 635/667 nm fluorescence (AID 1147);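 also: signal reflects streptavidin binding to arrayed compounds as a control protein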
Conditions: streptavidin binding, higher = more signal

Compound | composite z-score
CCOC(=O)C[C@H]1[C@H](OC(=O)Cc2ccc3c(c2)OCO3)[C@@H](NC(=O)Cc2ccc(OC)cc2)c2cc(OCCCO)ccc2N1C(=O)Cc1ccc(OC)cc1 | 0.699
COC(=O)[C@@]1(Cc2ccccc2)[C@H]2c3cc(C(=O)N4CCCC4)n(Cc4ccc(OC)c(OC)c4)c3C[C@H]2CN1C(=O)c1ccccc1 | 0.782
[N-]=[N+]=Nc1ccccc1C[C@]1(C(=O)N2CCOCC2)N=C(c2ccc(OCCCO)cc2)O[C@H]1c1ccccc1N=[N+]=[N-] | 1.79
CC(C)(C)N1CC=CC23O[C@@H]4/C=C\CCCOC(=O)C4[C@H]2C(=O)N(CCCO)[C@@H]3C1=O (some centres undefined) | -0.773
COc1ccc(CCNC(=O)[C@@H]2c3ccccc3C(=O)N(Cc3ccccc3OC)[C@H]2c2ccc(CO)cc2)cc1 | 0.628
NC(=O)NCC#Cc1ccc2c(c1)[C@]1(C(=O)N2)[C@H](c2ccc(OCCO)cc2)N2[C@H](c3ccccc3)[C@H](c3ccccc3)OC(=O)[C@H]2[C@@H]1C(=O)O | -0.204
COc1ccc(C(=O)Nc2ccc3c(c2)[C@@]2(O[C@H](CCO)[C@@H]([Si](C)(C)c4ccc(OC)cc4)[C@@H]2C)C(=O)N3Cc2ccccc2)cc1 | 0.0576
COC(=O)C1=CC(CCCO)=CC(c2cccs2)N(Cc2cc3c(cc2Br)OCO3)C=C1C(=O)OC (centres undefined) | 1.99
O=C1O[C@H](c2ccccc2)[C@H](c2ccccc2)N2[C@H]1[C@@H](C(=O)O)[C@]1(C(=O)Nc3ccc(C#CCCO)cc31)[C@H]2c1ccc(OCCO)cc1 | 0.468
CCOC(=O)C[C@H]1[C@H](OC(=O)Cc2ccc3c(c2)OCO3)[C@@H](NC(=O)c2ccc3ccccc3n2)c2cc(OCCCO)ccc2N1C(=O)Cc1ccc(OC)cc1 | 0.417
O=C(NC1CC1)[C@@H]1c2ccccc2C(=O)N(Cc2cc(C(F)(F)F)cc(C(F)(F)F)c2)[C@H]1c1ccc(CO)cc1 | 0.0581
C=C(/C(=C/C[C@@H](OC(C)=O)c1cccc(OCCO)c1)c1cnc2ccccc2c1)C(C)C | 0.208
O=C1C2C=CC(C(O)c3cccs3)N(Nc3ccc([N+](=O)[O-])cc3)C2C(=O)N1c1ccccc1 (centres undefined) | 0.46
C[N+](C)(C)CCCC[C@@H]1NC(=O)[C@H]2C[C@@H](C(=O)NCCCCCNC(=O)CS)[C@@H](c3cccc(OCCO)c3)N2C1=O | 0.474
COCCOC(=O)N1C(=O)[C@@]2(c3cc(C#CCC(C(=O)OC)C(=O)OC)ccc31)[C@H](c1ccc(O)cc1)N1[C@H](c3ccccc3)[C@H](c3ccccc3)OC(=O)[C@H]1[C@@H]2C(=O)Nc1nc2ccccc2s1 | 0.633
COC(=O)[C@@]1(Cc2ccc(OC)cc2)[C@H]2c3cc(C(=O)N4CCCC4)n(Cc4c(CO)[nH]cc(C)c4=O)c3C[C@H]2CN1C(=O)c1ccccc1 | 1.51
O=C1C[C@]2(c3ccc([N+](=O)[O-])cc3)C(=O)N(C3CC3)c3cc(CO)ccc3[C@H]2N1C1CCCCC1 | 0.358
C=C(COC)/C(=C/C[C@@H](OC(C)=O)c1ccccc1OCCO)c1cnc2ccccc2c1 | 0.219

Compound | composite z-score
COCCOC(=O)N1C(=O)[C@@]2(c3cc(C#CC4(O)CCCCCC4)ccc31)[C@H](c1ccc(O)cc1)N1[C@H](c3ccccc3)[C@H](c3ccccc3)OC(=O)[C@H]1[C@@H]2C(=O)N1CCCCCCC1 | -0.215
C=CCOC(=O)[C@@H]1[C@H]2C(=O)O[C@H](c3ccccc3)[C@H](c3ccccc3)N2[C@H](c2ccc(OCCOC(=O)[C@H]3C[C@H]4C(=O)N[C@@H](CCCCN(C)C)C(=O)N4[C@H]3c3ccc(O)cc3)cc2)[C@@]12C(=O)Nc1ccc(I)cc12 | 0.433
COC(=O)C[C@H]1O[C@@]2(C[C@@H]1[Si](C)(C)C)C(=O)N(C)c1ccccc12 | 0.327
C=CCC(OC(C)=O)[C@@H]1[C@@H](N(Cc2cc3ccccc3o2)C(=O)c2cccc3ccccc23)c2cc(OCCCO)ccc2N1C(=O)c1ccc2ccccc2n1 (some centres undefined) | 0.0002
COC(=O)[C@@]1(Cc2ccc(OC)cc2)[C@H]2c3cc(C(=O)N4CCCC4)n(CCn4cc([N+](=O)[O-])nc4C)c3C[C@H]2CN1C(=O)c1ccccc1 | 2.22
CCCCCC1=C2CNC(CC(C)C)(C(=O)OC)C=C2C(C)C1=O (centres undefined) | 0.428
O=C1C=C(c2ccccc2)C(=O)C2=C1CC([C@H]1Oc3ccccc3S(=O)(=O)N3CCC[C@@H]13)=CC2 | 0.429
COCCOC(=O)N1C(=O)[C@@]2(c3cc(C#CCC(C(=O)OC)C(=O)OC)ccc31)[C@H](C(=O)Nc1nc3ccccc3s1)[C@H]1C(=O)O[C@H](c3ccccc3)[C@H](c3ccccc3)N1[C@@H]2c1ccc(O)cc1 | 1.27
C=CCC(OC(C)=O)[C@@H]1[C@@H](N(Cc2ccc(-c3cccc(C(F)(F)F)c3)o2)C(=O)c2ccc(-c3ccccc3)cc2)c2cc(OCCCO)ccc2N1C(=O)c1ccc2ccccc2c1 (some centres undefined) | 0.177
Cc1ccc(S[C@]2(C(=O)NCCCN(C)C)CC(=O)N(Cc3ccccc3C(F)(F)F)[C@@H]2c2ccc(CO)cc2I)cc1 | -0.493
CN(C)CCCC[C@@H]1NC(=O)[C@H]2C[C@@H](C(=O)O)[C@@H](c3ccc(O)cc3)N2C1=O | 3.44
COCCOC(=O)N1C(=O)[C@@]2(c3cc(C#CCCO)ccc31)[C@H](c1ccc(OCCO)cc1)N1[C@H](c3ccccc3)[C@H](c3ccccc3)OC(=O)[C@H]1[C@@H]2C(=O)N1CCCCCCC1 | 1.79
CCN(CC)c1ccc(N2CC=CC34O[C@@H]5C=CCCOC(=O)C5[C@H]3C(=O)N(C(C)CO)[C@@H]4C2=O)cc1 (some centres undefined) | -0.638
CC(C)=CCCC(C)=CC(O)C1C=CC2C(=O)NC(=O)C2N1Nc1ccc(Cl)cc1Cl (centres undefined) | 1.26
COC(=O)[C@@]1(Cc2ccc(F)cc2)[C@H]2c3cc(C(=O)N(C)C)n(CCc4ccc(O)c(O)c4)c3C[C@H]2CN1C(=O)c1ccccc1 | 0.365
N#Cc1ccc(-c2cccc(=O)o2)cc1 | 0.427
COC(=O)[C@@]1(Cc2ccccc2)[C@H]2c3cc(C(=O)N(C)C)n(CCO)c3C[C@H]2CN1C(=O)c1ccccc1 | 2.16
C=CCOC(=O)[C@H]1[C@@H]2C(=O)O[C@@H](c3ccccc3)[C@@H](c3ccccc3)N2[C@@H](c2ccc(OCCOC(=O)[C@@H]3C[C@@H]4C(=O)N[C@@H](CCCC[N+](C)(C)C)C(=O)N4[C@@H]3c3ccc(O)cc3)cc2)[C@]12C(=O)Nc1ccc(I)cc12 | 0.0756
